In PubChem BioAssay AID493212 (National Center for Advancing Translational Sciences (NCATS), 2011):
This is one part of the list. Inconclusive results are not listed. Activity calls are given as the source filed them. The call rests on the fitted dose curve; in most records, active means well fitted inhibition curve with a large enough effect; inconclusive means small, poorly fitted or top-dose-only effect; inactive means no such curve, though single readings can be large or run the other way.

molecular target: Lysine-specific demethylase 4E (Homo sapiens) (UniProt B2RXH2); assay: Inhibitors of Human Jumonji Domain Containing 2E (JMJD2E): 8HQs - Round 1; details: FDH-coupled NADH fluorescence (FDH is formaldehyde dehydrogenase)
Text: The fine interplay among methylation states of several lysine residues on the tails of histone proteins is a major determinant of the transcriptional state of the associated DNA coding regions and is commonly referred to as the histone code. Histone lysine demethylases catalyze the removal of methyl groups from methylated lysine sidechains on histones H3 and H4, thus antagonizing the reactions catalyzed by histone lysine methyltransferases. […] In search for novel inhibitors of JMJD2E demethylase, a member of the largest set of histone demethylases belonging to the Fe(II) and 2-oxoglutarate oxygenase (2OG) superfamily, we performed a quantitative high-throughput screen (Inglese 2006) by using an assay which utilizes a trimethylated peptide substrate corresponding to a fragment of histone H3 (sequence ARKme3STGGK) with detection of the formaldehyde co-product in real time by a formaldehyde dehydrogenase (FDH) coupled reaction. FDH catalyzes oxidation of formaldehyde to formic acid with the concomitant reduction of the non-fluorescent beta-nicotinamide adenine dinucleotide hydrate (NAD+) cofactor to the fluorescent NADH co-product. This assay is a following of SAR around 8-hydroxyquinoline-based inhibitors of JMJD2E. References: Inglese, J., Auld, D., Jadhav, A., Johnson, R., Simeonov, A., Yasgar, A., Zheng, W. and Austin, C. Proc Natl Acad Sci USA 2006, 103, 11473-11478. N. R. Rose, S. S. Ng, J. Mecinovic, B. M. Lienard, S. H. Bello, Z. Sun, M. A. McDonough, U. Oppermann and C. J. Schofield, J Med Chem, 2008, 51, 7053-7056. Sakurai, M., Rose, N., Schultz, L., Quinn, A., Jadhav, A., Ng, S., Oppermann, U., Schofield, C.J. and Simeonov, A. Mol BioSystems 2009, in press. S. Michael, D. Auld, C. Klumpp, A. Jadhav, W. Zheng, N. Thorne, C. Austin, J. Inglese and A. Simeonov, Assay Drug Dev Technol, 2008, 6, 637-657. Assay Provider: Structural Genomics Consortium [SGC] Screening Center PI: Austin, C.P. Screening Center: NIH Chemical Genomics Center [NCGC]
Reagents and Controls: Ferrous ammonium sulfate, (+)-sodium L-ascorbate, beta-nicotinamide adenine dinucleotide hydrate (NAD+), Tween-20, formaldehyde dehydrogenase from P. putida (FDH), and disodium 2-oxoglutarate were from Sigma (St. Louis, MO). Black solid-bottom 384-well or 1,536-well assay plates were from Greiner Bio-One (Monroe, NC). Enzyme was supplied by Prof. Udo Oppermann, SGC-Oxford. The catalytic domain of human JMJD2E (residues 1-337) was produced as an N-terminally His6-tagged protein in E. coli, and purified by Ni-affinity chromatography and size-exclusion chromatography, and stored in HEPES 50 mM/ NaCl 500 mM pH 7.5, as reported in Rose 2008. The trimethylated histone peptide substrate ARK(me3)STGGK was synthesized and HPLC-purified by the Tufts University Core Facility (Boston, MA). Substrate solution (Sakurai 2009) contained 50 uM ARK(me3)STGGK, 0.00025 U/uL FDH, 50 uM 2-oxoglutarate, 250 uM NAD+, 1 mM ascorbate, and 10 uM ferrous ammonium sulfate. Controls and plate map: Buffer (150 mM HEPES pH 7.5 containing 0.01% Tween-20) in columns 3 and 4 as negative control (no enzyme) and 100 nM JMJD2E final concentration in columns 1,2, and 5-48. […] The plate was transferred to ViewLux imager where an initial reading using standard UV optics (Ex 340 nm, Em 450 nm) was obtained. The plate was then removed from the reader, incubated for 30 minutes at room temperature, and returned to the reader for a second fluorescence reading. […]

Chain of Lysine-specific demethylase 4E (Homo sapiens) (B2RXH2 1-337 limits assumed): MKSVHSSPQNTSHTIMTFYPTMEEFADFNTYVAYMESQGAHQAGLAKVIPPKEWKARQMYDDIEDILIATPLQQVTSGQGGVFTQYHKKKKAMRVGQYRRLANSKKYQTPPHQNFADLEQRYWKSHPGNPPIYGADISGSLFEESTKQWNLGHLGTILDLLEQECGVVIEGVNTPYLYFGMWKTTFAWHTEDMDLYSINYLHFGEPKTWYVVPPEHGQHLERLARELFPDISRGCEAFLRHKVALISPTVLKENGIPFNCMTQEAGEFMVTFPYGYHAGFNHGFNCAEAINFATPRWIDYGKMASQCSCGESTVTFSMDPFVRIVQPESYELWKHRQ

Potency, active:
Oc1ccc(/C=C/c2c(F)cccc2F)c2cccnc12 8.91 µM, Nc1ccc(Nc2cc(O)c3ncccc3c2)cc1 32.4 µM, Oc1cccc2cc(-c3ccncc3)cnc12 18.2 µM, Oc1c(CN2CCCC2)cc(COCc2ccccc2)c2cccnc12 5.01 µM, CC(=O)NC(c1cccs1)c1cc(Cl)c2cccnc2c1O (stereo not given) 12.9 µM
